# Rows were chosen to be rich in hits. Some 19% of all compounds tested hit in one or more screens of this group.
# TDP1 block: qHTS Assay for Inhibitors of Tyrosyl-DNA Phosphodiesterase (TDP1) | recombinant TDP1, AlphaScreen DNA substrate cleavage | Potency, µM (top dose mostly 130 µM), for the others: at the top dose activity change, negative = inhibition, most hits filed as inhibitors | 350,000 tested, 0.28% active; further: nearly all actives have a fitted effect of over 40% in size
#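 Signal: AlphaScreen proximity between streptavidin donor and anti-FITC acceptor beads on intact substrate. Reaction: Tdp1 1 nM, substrate 15 nM final, 5 min RT after 15 min compound preincubation.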
# RORgamma inh: qHTS for inhibitors of ROR gamma transcriptional activity; 310,000 tested, 5.4% active; Drosophila S2 Gal4-RORgamma UAS-luciferase reporter, 20 h; AID 2551, 2010; Potency, µM (highest dose often 53.6 µM), for inactives: at the highest dose activity change, negative = inhibition, hits mostly inhibitors; further: nearly all actives have a fitted effect of over 60% in size
# Target sequence (P51450 whole entry, looked up, the tested form may be a part): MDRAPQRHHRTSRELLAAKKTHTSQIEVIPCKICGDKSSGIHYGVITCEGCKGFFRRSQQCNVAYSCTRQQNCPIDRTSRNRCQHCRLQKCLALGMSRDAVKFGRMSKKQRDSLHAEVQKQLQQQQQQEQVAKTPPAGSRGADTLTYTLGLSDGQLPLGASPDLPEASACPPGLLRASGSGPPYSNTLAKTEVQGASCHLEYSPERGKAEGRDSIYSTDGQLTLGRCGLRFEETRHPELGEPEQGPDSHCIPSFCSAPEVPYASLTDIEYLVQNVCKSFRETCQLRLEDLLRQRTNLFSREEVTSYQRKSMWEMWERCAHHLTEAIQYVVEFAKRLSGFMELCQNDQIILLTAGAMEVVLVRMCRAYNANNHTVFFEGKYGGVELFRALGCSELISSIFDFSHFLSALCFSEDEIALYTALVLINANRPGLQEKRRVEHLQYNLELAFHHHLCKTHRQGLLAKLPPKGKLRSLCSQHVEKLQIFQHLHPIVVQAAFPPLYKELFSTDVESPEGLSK
#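 Luminescence from a UAS-regulated Photinus luciferase reporter in stably transfected Drosophila Schneider cells is measured; decreased signal marks ROR gamma inhibition. Fusion expression is induced by 700 uM copper sulfate for 20 hr.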
# TDP1 cell noCPT: qHTS for Inhibitors of human tyrosyl-DNA phosphodiesterase 1 (TDP1): qHTS in cells in absence of CPT; Potency, µM (series often up to 46.2 µM), for inactives: at the highest dose activity change, negative = growth inhibition, actives largely listed as inhibitors; 420,000 tested, 15% active; AID 686978, 2013; DT40 Tdp1-/- hTDP1 cells, no CPT, ATP luminescence, 48 h; further: nearly all actives have a fitted effect of over 55% in size
#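 Growth of hTDP1-complemented DT40 Tdp1-knockout cells is measured by ATP luminescence after at least 48 hr compound exposure at 37 °C, with DMSO substituting for the 20 nM CPT used in the parallel screen.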
# VP16 counter: VP16 counterscreen qHTS for inhibitors of ROR gamma transcriptional activity; Drosophila S2 Gal4-VP16 UAS-luciferase, luminescence, 20 h; Potency, µM (doses to about 53.6 µM), without a hit: at the top dose activity, negative = inhibition, usual class: inhibitors; 310,000 tested, 3.5% active; AID 2546, 2010;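 further: Gal4-VP16 expression switched on by copper sulfate through the metallothionein promoter; nearly all actives have a fitted effect of over 50% in size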
# TDP1 cell CPT: qHTS for Inhibitors of human tyrosyl-DNA phosphodiesterase 1 (TDP1): qHTS in cells in presence of CPT | chicken DT40 Tdp1-/-;hTDP1 cells + 20 nM CPT, ATP luminescence, 48 h | Potency, µM (titrated, usually from 46.2 µM), for inactives: top-dose activity change, negative = growth inhibition, actives largely listed as inhibitors | 420,000 tested, 12% active | AID 686979, 2013; further: nearly all actives have a fitted effect of over 55% in size
#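 Cell growth measured by CellTiter-Glo luminescence after a minimum 48 h, 37 C compound exposure with 20 nM CPT in Tdp1-knockout DT40 cells stably expressing hTDP1, seeded 400/well; qHTS titration format.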
# Active calls of the source: *; ? = inconclusive; . = no result given; [ ] = another dose, or the depositor's remark. The call rests on the fitted dose curve; in most records, active means well fitted curve in the direction sought with a large enough effect; inconclusive means small, poorly fitted or top-dose-only effect, or another doubt; inactive means no such curve, though single readings can be large; an effect the other way counts as inactive or inconclusive. On the % scale 0 is the no-effect control and ±100 the full control effect; potency means the concentration at half of the fitted maximal effect.
SMILES,TDP1 block,RORgamma inh,TDP1 cell noCPT,VP16 counter,TDP1 cell CPT
CCC(=O)Nc1nnc(SCCOC)s1,5%,0%,-2%,-2%,-3%
O=C(CSc1ccc2nc(-c3ccccc3)cn2n1)Nc1ccccc1,5%,.,26µM*,.,?
COc1ccc(N2Cc3cccc(C(=O)Nc4ccc(Cl)cc4)c3C2=O)cc1,-6%,.,21µM*,.,8.2µM*
O=C(NCCN1CCOCC1)c1cc([N+](=O)[O-])cc([N+](=O)[O-])c1,.,-31%,6%,-10%,6%
Cc1nc(-c2ccc(S(=O)(=O)NCc3ccccn3)s2)cs1,4%,10µM*,?,?,-17%
Cc1c(NC(=O)c2ccc(Cl)s2)c(=O)n(-c2ccccc2)n1C,3%,12%,-13%,-1%,-7%
O=C(N/N=C/c1c(O)ccc2ccccc12)c1cccc(C(F)(F)F)c1,11%,3.2µM*,1µM*,5µM*,0.65µM*
COc1ccc2oc(C(=O)OC(C)C(=O)Nc3ccc(N4CCOCC4)cc3)c(C)c2c1 (centres undefined),-5%,.,11%,.,0%
C=CC[C@H](CC(=O)OC(C)(C)C)C(=O)OC[C@H]1CCCN1C(=O)[C@@H](CC=C)CC(=O)N(CCO)Cc1ccccc1,1%,.,21µM*,.,18µM*
O=C(NCc1ccccc1)c1cc(C2CCCCN2S(=O)(=O)c2cccc3cccnc23)on1 (centres undefined),.,.,-29%,.,-19%
COc1ccc(Cl)cc1NC(=O)NN1CCN(C)CC1,14µM*,?,19%,?,-10%
O=C(CCC(=O)Nc1ccc(Br)cc1)N/N=C/c1cc([N+](=O)[O-])ccc1O,4%,-34%,?,-23%,23µM*
CCOc1ccc(NC(=O)CCCn2c(=S)[nH]c3ccsc3c2=O)cc1,0%,13µM*,-21%,?,6%
c1ccc2c(c1)-c1cccc3c1c-2cc1ccccc13,-6%,0%,.,-10%,.
O=C(CCS(=O)(=O)c1nc(-c2ccc3c(c2)OCO3)cc(C(F)(F)F)n1)Nc1ccc(F)cc1F,6%,.,21µM*,.,?
O=c1[nH]c2ccccc2nc1/C=C(\O)C(F)F,-5%,-10%,-12%,-7%,-9%
COc1ccc(-c2noc(CCC(=O)N3CCN(c4ccccc4C)CC3)n2)cc1,0%[56.1 µM],.,-17%,.,?
CC(C)NC(=O)N(C)C[C@H]1Oc2c(NC(=O)c3ccc(-c4nccs4)cc3)cccc2C(=O)N([C@@H](C)CO)C[C@H]1C,0%,.,?,.,?
CC(=O)N(Cc1ccccc1)c1ccc(C(=O)O)cc1,-1%,-14%,4%,3%,-2%
CCN(CC)CCn1c(NCc2cccc(OC)c2OC)nc2ccccc21,2%,-26%,?,17%,?
O=C(Nc1ccccc1N1CCOCC1)c1ccc2ccccc2c1,-4%,-20%,?,4%,-18%
O=C(Nc1ccccc1N1CCCCC1)C1CCN(S(=O)(=O)c2cccc(C(F)(F)F)c2)CC1,.,.,-15%,.,7%
CCOc1ccc(CNC(=O)c2cc3c(=O)n(C)c4ccccc4c3s2)cc1,2%,.,2.6µM*,.,9.2µM*
CC1CCCC/C1=N\NC(=S)Nc1cccnc1 (centres undefined),5%,?,0%,-5%,-7%
O=C(/C=C/c1ccccc1)CC(O)(c1ccccc1)C(F)(F)F (centres undefined),5%,?,11µM*,?,16µM*
SMILES,TDP1 block,RORgamma inh,TDP1 cell noCPT,VP16 counter,TDP1 cell CPT
CC1CCN(S(=O)(=O)c2cnc(Cl)c(Br)c2)CC1,5%,5%,-24%,-10%,-16%
Cc1ccc(C(=O)Nc2ccc(-c3csc(C)n3)cc2)cc1,-1%,-30%,-29%,-22%,7%
CCOc1ccc(-c2nc(N)ncc2-c2ccccc2)c(O)c1,6%,1%,15µM*,?,21µM*
COC(=O)c1ccccc1Oc1nc(Cl)cc(OC)n1,0%,-9%,26µM*,6%,18µM*
N/C(=N\OC(=O)c1cc([N+](=O)[O-])ccc1Cl)c1ccccn1,.,4µM*,18µM*,?,?
O=C(NNc1nc(-c2ccccc2)cs1)c1cccs1,.,7.9µM*,23µM*,?,?
Nc1nc(N)c2[nH]cnc2n1,.,.,8.2µM*,.,6.5µM*
COc1cc(OC)c(/C=C/c2cc(/C=C/c3c(OC)cc(OC)cc3OC)[n+](C)c3ccccc23)c(OC)c1,.,.,1.1µM*,.,1.6µM*
O=C(CN1CCOCC1)Nc1cccc(C(F)(F)F)c1,.,.,-14%,.,3%
CC1CCCCC12NC(=O)N(CC(=O)N1CCN(Cc3ccc(C#N)cc3)CC1)C2=O (centres undefined),0%,.,7.3µM*,.,16µM*
CC(C)c1onc(C(=O)Nc2cccnc2Cl)c1[N+](=O)[O-],3%,21%,?,8%,23µM*
Cc1cccc(/C=C/c2onc(C)c2S(=O)(=O)N2CCC(C(=O)N3CCC(C)CC3)CC2)c1,2%,12%,18µM*,-12%,18µM*
COc1ccccc1NS(=O)(=O)c1ccc(N/N=C/c2c(C)nn(-c3ccccc3)c2N2CCCC2)c([N+](=O)[O-])c1,8%,-7%,6.5µM*,-19%,?
CCN(CCCNC(=O)c1cc2c(=O)n(CC)c3ccccc3c2s1)c1cccc(C)c1,5%,.,?,.,?
CCOC(=O)c1c(S(=O)(=O)N2CCCC(C(=O)NCc3ccccc3Cl)C2)c(C)n(C)c1C (centres undefined),0%,.,-22%,.,-28%
CC#CCN1c2ccccc2[C@]23C[C@@H](C(=O)OC)N(C(=O)c4ccc(Br)cc4)C2=NC(C(=O)OC)=C(C(=O)OC)[C@H]13,16%[12.3 µM],.,18µM*,.,21µM*
NC(=O)c1sc2nc(-c3ccccc3)c3c(c2c1N)CCCC3,4%,2%,16µM*,-3%,?

# Source: PubChem BioAssay (National Center for Advancing Translational Sciences (NCATS))
